{"source": "the supplement of paper PMC9023506", "note": "Where a name gives a salt, the structure may show the parent alone.", "data": [{"tested_on": "Danio rerio larvae (5 dpf)", "test": "optomotor response to red moving lines, difference vs DMSO (percentage points (treated minus DMSO)); higher = more of the behaviour than the DMSO vehicle control", "conditions": "10 µM; exposure time: 3 h pre-incubation + 3 h imaging", "description": "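5-dpf wild-type zebrafish larvae were imaged in 96-well plates. They were treated with 190 Tocris FDA-approved drugs at 10 µM (1 µl/ml DMSO) for 3 h before and 3 h during imaging at 28.5 °C, 48 larvae per drug. Automated image analysis gave % time moving and optomotor responses. Values are drug group mean minus DMSO vehicle mean (n=844), in percentage points, for 10 behaviours.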", "values": [{"smiles": "CCOc1ccccc1OCCN[C@H](C)Cc1ccc(OC)c(S(N)(=O)=O)c1", "note": "[Tamsulosin hydrochloride]", "optomotor response to red moving lines": -6.78}, {"smiles": "CC1=Nc2ccc(Cl)cc2S(=O)(=O)N1", "note": "[Diazoxide]", "optomotor response to red moving lines": 0.599}, {"smiles": "CCCCCCCN(CC)CCCC(O)c1ccc(NS(C)(=O)=O)cc1", "note": "(stereo not given) [Ibutilide hemifumarate]", "optomotor response to red moving lines": 10.1}, {"smiles": "CNCc1ccc(-c2[nH]c3cc(F)cc4c3c2CCNC4=O)cc1", "note": "[Rucaparib camsylate]", "optomotor response to red moving lines": 2.5}, {"smiles": "CCC(C)(C)C(=O)O[C@H]1C[C@@H](C)C=C2C=C[C@H](C)[C@H](CC[C@@H]3C[C@@H](O)CC(=O)O3)[C@H]21", "note": "[Simvastatin]", "optomotor response to red moving lines": -5.54}, {"smiles": "Cc1nc(Nc2ncc(C(=O)Nc3c(C)cccc3Cl)s2)cc(N2CCN(CCO)CC2)n1", "note": "[Dasatinib]", "optomotor response to red moving lines": -9.17}, {"smiles": "N#Cc1ccc(C(c2ccc(C#N)cc2)n2cncn2)cc1", "note": "[Letrozole]", "optomotor response to red moving lines": -12.7}, {"smiles": "C[C@H]1O[C@H](O[C@H]2[C@H](O)[C@@H](O)[C@@H](O[C@H]3[C@H](O)[C@@H](O)C(O)O[C@@H]3CO)O[C@@H]2CO)[C@H](O)[C@@H](O)[C@@H]1N[C@H]1C=C(CO)[C@@H](O)[C@H](O)[C@H]1O", "note": "(stereo not given in full) [Acarbose]", "optomotor response to red moving lines": 6}, {"smiles": "Cc1cccc(C)c1OCC(C)N", "note": "(stereo not given) [Mexiletine hydrochloride]", "optomotor response to red moving lines": 3.43}, {"smiles": "C[C@H](Cc1cc2c(c(C(N)=O)c1)N(CCCO)CC2)NCCOc1ccccc1OCC(F)(F)F", "note": "[Silodosin]", "optomotor response to red moving lines": 6.25}, {"smiles": "CC[C@H](C)C(=O)O[C@H]1C[C@@H](C)C=C2C=C[C@H](C)[C@H](CC[C@@H]3C[C@@H](O)CC(=O)O3)[C@H]21", "note": "[Lovastatin]", "optomotor response to red moving lines": -6.33}, {"smiles": "NS(=O)(=O)Cc1noc2ccccc12", "note": "[Zonisamide]", "optomotor response to red moving lines": 13}, {"smiles": "CCOC(=O)C1=C(C)NC(C)=C(C(=O)OC)C1c1cccc(Cl)c1Cl", "note": "(stereo not given) [Felodipine]", "optomotor response to red moving lines": 4.89}, {"smiles": "CCOC(=O)N1CCC(=C2c3ccc(Cl)cc3CCc3cccnc32)CC1", "note": "[Loratidine]", "optomotor response to red moving lines": -14.1}, {"smiles": "CN1CCN2c3ncccc3Cc3ccccc3C2C1", "note": "(stereo not given) [Mirtazapine]", "optomotor response to red moving lines": -3.88}, {"smiles": "Nc1nc(Cl)nc2c1ncn2[C@@H]1O[C@H](CO)[C@@H](O)[C@@H]1F", "note": "[Clofarabine]", "optomotor response to red moving lines": 1.11}, {"smiles": "CCOC(=O)c1ncn2c1CN(C)C(=O)c1cc(F)ccc1-2", "note": "[Flumazenil]", "optomotor response to red moving lines": -7.04}, {"smiles": "Cc1cc(C2CCCCC2)n(O)c(=O)c1", "note": "[Ciclopirox]", "optomotor response to red moving lines": -5.18}, {"smiles": "OC(CNCC(O)C1CCc2cc(F)ccc2O1)C1CCc2cc(F)ccc2O1", "note": "(stereo not given) [Nebivolol hydrochloride]", "optomotor response to red moving lines": -16.2}, {"smiles": "COC(=O)C1=C(C)NC(C)=C(C(=O)OC(C)C)C1c1cccc2nonc12", "note": "(stereo not given) [Isradipine]", "optomotor response to red moving lines": -7.63}, {"smiles": "CC(C)[C@H]1CC[C@H](C(=O)N[C@H](Cc2ccccc2)C(=O)O)CC1", "note": "[Nateglinide]", "optomotor response to red moving lines": 12.8}, {"smiles": "CC(C)(C)NC(=O)[C@@H]1C[C@@H]2CCCC[C@@H]2CN1C[C@@H](O)[C@H](Cc1ccccc1)NC(=O)[C@H](CC(N)=O)NC(=O)c1ccc2ccccc2n1", "note": "[Saquinavir mesylate]", "optomotor response to red moving lines": -16.6}, {"smiles": "COc1ccc(-c2ccc3cc(C(=O)O)ccc3c2)cc1C12CC3CC(CC(C3)C1)C2", "note": "[Adapalene]", "optomotor response to red moving lines": -12.7}, {"smiles": "COC(c1ccccc1)(c1ccccc1)[C@H](Oc1nc(C)cc(C)n1)C(=O)O", "note": "[Ambrisentan]", "optomotor response to red moving lines": -4.02}, {"smiles": "CN/C(=N\\CCSCc1nc[nH]c1C)NC#N", "note": "[Cimetidine]", "optomotor response to red moving lines": 5.88}, {"smiles": "Cc1cc2c(s1)Nc1ccccc1N=C2N1CCN(C)CC1", "note": "[Olanzapine]", "optomotor response to red moving lines": 4.76}, {"smiles": "CC(C)(C(=O)O)c1ccc(C(O)CCCN2CCC(C(O)(c3ccccc3)c3ccccc3)CC2)cc1", "note": "(stereo not given) [Fexofenadine hydrochloride]", "optomotor response to red moving lines": 3.62}, {"smiles": "O=C1CCc2ccc(OCCCCN3CCN(c4cccc(Cl)c4Cl)CC3)cc2N1", "note": "[Aripiprazole]", "optomotor response to red moving lines": 6.21}, {"smiles": "CCC(=O)O[C@]1(C(=O)SCF)[C@H](C)C[C@H]2[C@@H]3C[C@H](F)C4=CC(=O)C=C[C@]4(C)[C@@]3(F)[C@@H](O)C[C@@]21C", "note": "[Fluticasone propionate]", "optomotor response to red moving lines": -12.2}, {"smiles": "CC(C)C(=O)OCC(=O)[C@@]12O[C@H](C3CCCCC3)O[C@@H]1C[C@H]1[C@@H]3CCC4=CC(=O)C=C[C@]4(C)[C@H]3[C@@H](O)C[C@@]12C", "note": "[Ciclesonide]", "optomotor response to red moving lines": -8.97}, {"smiles": "Nc1nc2c(ncn2COCCO)c(=O)[nH]1", "note": "[Acyclovir]", "optomotor response to red moving lines": 1.94}, {"smiles": "CCOC(=O)[C@H](CCc1ccccc1)N[C@@H](C)C(=O)N1[C@H](C(=O)O)C[C@@H]2CCC[C@@H]21", "note": "[Ramipril]", "optomotor response to red moving lines": -1.65}, {"smiles": "C=C1[C@H](CO)[C@@H](O)C[C@@H]1n1cnc2c(=O)[nH]c(N)nc21", "note": "[Entecavir]", "optomotor response to red moving lines": 1.68}, {"smiles": "CC(C)(C(=O)c1cccnc1)c1cccnc1", "note": "[Metyrapone]", "optomotor response to red moving lines": 4.83}, {"smiles": "CC(=O)NC[C@H]1CN(c2ccc(N3CCOCC3)c(F)c2)C(=O)O1", "note": "[Linezolid]", "optomotor response to red moving lines": 4.59}, {"smiles": "Brc1c(NC2=NCCN2)ccc2nccnc12", "optomotor response to red moving lines": 17.8}, {"smiles": "Cc1cccc(CN2CCN(C(c3ccccc3)c3ccc(Cl)cc3)CC2)c1", "note": "(stereo not given) [Meclizine dihydrochloride]", "optomotor response to red moving lines": -10.1}, {"smiles": "COc1ccc(C[C@@H](C)NC[C@H](O)c2ccc(O)c(NC=O)c2)cc1", "note": "[Arformoterol tartrate]", "optomotor response to red moving lines": -7.51}, {"smiles": "CCCN(CCC)S(=O)(=O)c1ccc(C(=O)O)cc1", "note": "[Probenecid]", "optomotor response to red moving lines": -2.21}, {"smiles": "O=C(O)CCCc1ccccc1", "note": "[Sodium 4-Phenylbutyrate]", "optomotor response to red moving lines": 3.33}]}]}
